According to the supplement of paper PMC6555819:

What was measured:
Test in all cases: PBM binding z-score (relative to random genomic background probes); higher = stronger binding; sequences stand for … in GC…GCGATTGACAGCGTAGAATGAAGG
[1] = test system: RARb homodimer (NR concentration 270 nM)
In short: (§1)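 Custom Agilent 4×180K protein-binding microarrays carried double-stranded probes, each with a 34-nt variable region. These regions held direct-repeat seeds, single-nucleotide variants, half-site ablations and random human genomic background sequences. Ligand-free nuclear receptor dimers were incubated on the arrays for 1 h, antibodies against each partner (one per run) detected binding, and scanned fluorescence was regression-normalized. Binding z-scores take the random background probes as reference.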

[2] = test system: RARg:RXRa (NR concentration 270 nM, RXRa partner concentration 90 nM)
In short: as §1

[3] = test system: RARg homodimer (NR concentration 270 nM)
In short: as §1

[4] = test system: RXRa DBDmut IVT, anti-RXR (DBD mutation: RXRa K156A/R161A, NR concentration 90 nM)
In short: as §1

[5] = test system: RXRa homodimer (NR concentration 180 nM)
In short: as §1

[6] = test system: THRa:RXRa (NR concentration 90 nM, RXRa partner concentration 90 nM)
In short: as §1

[7] = test system: THRa homodimer (NR concentration 90 nM)
In short: as §1

[8] = test system: VDR homodimer (NR concentration 270 nM)
In short: as §1

Sequence | PBM binding z-score [1] | PBM binding z-score [2] | PBM binding z-score [3] | PBM binding z-score [4] | PBM binding z-score [5] | PBM binding z-score [6] | PBM binding z-score [7] | PBM binding z-score [8]
ATATGTAGGTTAAGGGTCGTTCAGGTTGGTTCGC | 2.6 | 2.82 | 1.63 | 1.64 | 3.9 | 2.48 | 1.75 | 2.58
ACTAGTTGGTCAGTTGAGGTCACACACAATTCGG | 4.23 | 3.87 | 4.02 | 1.51 | 4.05 | 5.15 | 5.39 | 4.05
CAAACTAGGTCACGAAAGGACAAAGTCGAATGAC | 4.13 | 5.37 | 6.43 | 1.59 | 4.1 | 4.56 | 1.59 | 1.06
ATCTAAAGGTCGACGAGGTGAGTATACACCGTTT | 3.05 | 4.38 | 4.38 | 1.52 | 4.1 | 3.82 | 0.836 | 1.29
CCTACTGGGCCATTCAGAGGTCATGGATCATATG | 4.22 | 4.63 | 3.45 | 0.21 | 4.21 | 3.64 | 1.55 | 2.09
CCAGAGAGGTGAGAAGGTAACTCAGCCTCGATTA | 1.31 | 1.52 | 1.22 | 0.0821 | 1.05 | 1.19 | 0.396 | 0.477
GGTACAGGGTCAAGGCCAGAGTACGCGTATTGAT | 3.76 | 5.41 | 5.03 | 1.78 | 5.91 | 3.58 | 1.26 | 2.94
TATACAGGCTCAAAGGCCAGAGTACGAATGTCGA | 0.737 | 0.637 | 0.897 | -0.662 | 0.521 | -0.176 | -0.638 | 0.383
TAGCCTAGGTCGGATCGGGCCAGTATACGCTATA | 0.206 | 0.17 | 0.282 | -1.2 | -0.0599 | 2.67 | -0.787 | -0.985
AGAATGAGGTTATACGTAGATCAGCGAAGAAAGT | 0.428 | 1.76 | 0.909 | 1.41 | 2.13 | 1.99 | 0.0645 | 0.803
ATCTCTAGGCAACAAGTTCAGTGAAAGAGAGGAC | 1.5 | 0.455 | 0.889 | 0.344 | 0.308 | 0.961 | 0.49 | 2.1
GATACAGGGTCAAGGCCAGAGGACGCGTATTGAT | 3.63 | 5.29 | 4.94 | 2.07 | 5.78 | 3.64 | 1.43 | 2.28
GCATAGAGGTAATACAAGGTGAAAGTCCGATTGT | 1.08 | 0.816 | 0.537 | 0.392 | 0.977 | 4.44 | 0.985 | 0.216
CCTATTAGTTGACCATAAGGTCAACCGAAGCTCG | 4.8 | 4.83 | 4.07 | 1.77 | 4.39 | 4.27 | 5.15 | 3.25
AATACTGGGTCACTAGGCCAGAGTAGGTACGAAT | 2.47 | 2.99 | 3.54 | 0.506 | 2.37 | 1.81 | 0.283 | 0.859
ATCTCTAGGGAACCAAGTTCAGTGAATGCCGAAC | 1.21 | 0.277 | 0.53 | 0.569 | 0.332 | 0.497 | -0.301 | 2.58
CTGGAAAGGTCGTGCTCAGGTGAGTATACCAAAC | 2.76 | 5.06 | 3.97 | 1.91 | 4.95 | 4.09 | 0.923 | 0.759
CCTCGGAGGACAACAGGAAGTCAGAGCTGCCAGA | 0.0796 | 0.396 | 1.06 | 0.139 | -0.479 | 0.205 | -0.14 | -0.542

Sequence | PBM binding z-score [1] | PBM binding z-score [2] | PBM binding z-score [3] | PBM binding z-score [4] | PBM binding z-score [5] | PBM binding z-score [6] | PBM binding z-score [7] | PBM binding z-score [8]
CTCGAACGGTCGGTTGAGGTGAGTATACGGATAA | 0.411 | 0.215 | 0.464 | -0.356 | -0.11 | 3.27 | 0.822 | -0.341
CGTCCAAGGTCAGAGATGTCAGTGAATGCCGAGT | 3.66 | 4.35 | 5.29 | 2.72 | 3.3 | 3.29 | 1.9 | 1.82
AGAATGAGGTTAAGATCAGGGTAACAGAATACAT | 1.41 | 2.69 | 1.65 | 1.08 | 2.85 | 3.16 | 1.45 | 0.804
CGTCAAAGTTCAACTAAGGTAACGGAAAGCACGC | 4.39 | 5.99 | 6.88 | 4.63 | 5.09 | 5.24 | 1.9 | 3.47
CGTCGAAGGTCAAAGGTCAGTGAAGAGATGACGG | 5.17 | 8.72 | 7.78 | 3.05 | 9.99 | 4.58 | 0.832 | 2.54
CATCCAAGGTCAAGGTCAGTGAAAGAGACTCGAA | 5.3 | 6.9 | 7.48 | 3.81 | 6.28 | 4.48 | 3.62 | 3.23
CCTTATGGGTCACGAGGTTATAGCACGACGAGCG | 3.34 | 5.59 | 4.86 | 1.46 | 6.1 | 3.3 | 0.63 | 1.1
ACTATTAGTTGAGACGAGGGCAACAGATAGGTTG | 1.17 | 0.793 | 0.969 | 0.472 | 0.663 | 2.42 | 0.255 | 1.15
AGAATGACGTTACCAAAGATCAGGGAAACGCTTG | -0.559 | 0.085 | 0.256 | -0.636 | 0.0989 | -0.427 | -0.611 | 0.0201
CCTTACGGGTCAAGGTTATAGCTCGGGTGGTACG | 3.57 | 4.65 | 4.28 | 0.811 | 4.81 | 3.01 | 1.1 | 1.18
TCGAGTAGGTTACCAAAGGGGCATTCAGCTTTCT | 1.34 | 2.2 | 0.617 | 0.44 | 0.779 | 0.46 | -0.71 | 0.0103
TCTTGTTGGTCAAAGGTCACACACTCGAAATGCG | 5.33 | 7.36 | 6.57 | 2.02 | 8.27 | 4.21 | 2.56 | 3.06
CCTAGCAGGCCACTCTGGGTCACTCAAGGCTTGA | 2.05 | 1.36 | 1.45 | 0.0538 | 0.851 | 3.4 | 0.412 | 0.081
TCGAGTAGGTTACCAATGAGGCATTCAGCTTTCT | -0.0486 | 0.457 | 0.0733 | 0.229 | 0.47 | -0.137 | -0.781 | -1.08
CCTACTGGGCCATTCAGTGGTCATTGATCATATG | 0.199 | 0.241 | 0.159 | -0.408 | -0.279 | -0.329 | -0.878 | -0.288
GCTTGTTGATCAAGGTTAAGAAAGACTAAGCTAA | 0.2 | 0.237 | 0.0786 | 0.0866 | 0.387 | 1.23 | -0.213 | -0.369
TCTTGTAGATCAGAGGTTAAGAAAGCCGAAGCCT | 0.579 | 0.522 | 0.221 | 0.653 | 1.5 | 0.868 | -0.337 | 0.103
